Assay results taken from PubChem BioAssay (NCATS).
Records with an inconclusive call do not appear. A call without a number means that no potency is given here. Calls of active or inactive are those of the source. The call rests on the fitted dose curve; in most records, active means well fitted cell-killing curve with a large enough effect; inconclusive means small, poorly fitted or top-dose-only effect, or effect the other way; inactive means no such curve, though single readings can be large or run the other way.

What was measured:
[1] = Quantitative High-Throughput drug screen in 47 multiple myeloma cell lines against the NCATS MIPE library collection: FR4_PLB cell viability assay (AID 1918924; further: nearly all actives have a fitted effect of over 35% in size)
Summary of the method: (§1)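 We plated 500 myeloma cells per well, pinned in MIPE 4.0 compounds, and incubated for 48 hours at 37C. ATP was then quantified with CellTiter-Glo, with DMSO and media-only wells defining 100% and 0%.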

[2] = Quantitative High-Throughput drug screen in 47 multiple myeloma cell lines against the NCATS MIPE library collection: EJM_DSMZ cell viability assay (AID 1918926; further: nearly all actives have a fitted effect of over 30% in size)
Summary of the method: (§2)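 Myeloma cells (500 per well) were exposed to MIPE 4.0 compounds by pin transfer and incubated 48 hours at 37C, 5% CO2. Viability was read as ATP by CellTiter-Glo luminescence, normalised to DMSO (100%) and media-only (0%) wells.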

[3] = Quantitative High-Throughput drug screen in 47 multiple myeloma cell lines against the NCATS MIPE library collection: ARD_JJKsccE7 cell viability assay (AID 1918929)
Summary of the method: as §2

[4] = Quantitative High-Throughput drug screen in 47 multiple myeloma cell lines against the NCATS MIPE library collection: AMO1_DSMZ cell viability assay (AID 1918927; further: nearly all actives have a fitted effect of over 30% in size)
Summary of the method: as §2

[5] = Quantitative High-Throughput drug screen in 47 multiple myeloma cell lines against the NCATS MIPE library collection: ARP1_JJKsccF8 cell viability assay (AID 1918928; further: nearly all actives have a fitted effect of over 40% in size)
Summary of the method: (§3)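 CellTiter-Glo luminescence after 48 h exposure gives viability, scaled between DMSO-only (100%) and media-only (0%) controls. Library compounds are pinned onto 500 myeloma cells per well, incubated at 37C with 5% CO2.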

[6] = Quantitative High-Throughput drug screen in 47 multiple myeloma cell lines against the NCATS MIPE library collection: Karpas620_DSMZ cell viability assay (AID 1918959); further: nearly all actives have a fitted effect of over 30% in size
Summary of the method: as §1

[7] = Quantitative High-Throughput drug screen in 47 multiple myeloma cell lines against the NCATS MIPE library collection: KMM1_JCRB cell viability assay (AID 1918960); further: nearly all actives have a fitted effect of over 30% in size
Summary of the method: as §3

[8] = Quantitative High-Throughput drug screen in 47 multiple myeloma cell lines against the NCATS MIPE library collection: Delta47_JCRB cell viability assay (AID 1918925; further: nearly all actives have a fitted effect of over 45% in size)
Summary of the method: as §2
Potency means the concentration at half of the fitted maximal effect.

| SMILES | Potency [1] | Potency [2] | Potency [3] | Potency [4] | Potency [5] | Potency [6] | Potency [7] | Potency [8] |
| --- | --- | --- | --- | --- | --- | --- | --- | --- |
| O=C(C=CC=Cc1ccc2c(c1)OCO2)N1CCCCC1 | inactive | inactive | inactive |  |  |  |  |  |
| C[C@H](NC(=O)[C@@H](O)c1cc(F)cc(F)c1)C(=O)N[C@@H]1C(=O)N(C)c2ccccc2-c2ccccc21 | inactive |  | inactive | inactive | inactive | inactive | inactive |  |
| CON=C(C(=O)N[C@@H]1C(=O)N2C(C(=O)O)=C(Cn3ccc(=N)n3CCO)CS[C@H]12)c1csc(N)n1 | inactive | inactive | inactive | inactive |  | inactive | inactive |  |
| CC(C)Oc1ccc(C(=O)N[C@H](CNC(=O)CN(C)C)Cc2ccc(-c3cn4cccc([C@H](C)O)c4n3)cc2)cc1Cl | 0.148 µM (active) |  | 0.264 µM (active) | 0.332 µM (active) | 0.935 µM (active) | 0.187 µM (active) | 0.209 µM (active) |  |
| Cc1nc(NC(=O)N2CCC[C@@H]2C(N)=O)sc1-c1ccnc(C(C)(C)C(F)(F)F)c1 |  |  |  |  |  |  |  | 1.66 µM (active) |
| COC(=O)[C@H](CCCN=C(N)N)NS(=O)(=O)c1ccc(C)cc1 | inactive | inactive | inactive |  | inactive | inactive | inactive |  |
| O=C(NCc1ccccc1)[C@H](Cc1ccccc1)NC(=O)[C@@H]1O[C@@H]1C(=O)NCCc1ccc(O)cc1 | inactive | 0.0833 µM (active) |  | 20.9 µM (active) |  | 26.4 µM (active) |  |  |
| Cc1ccc([N+](=O)[O-])cc1S(=O)(=O)N(C)N=Cc1cnc2ccc(Br)cn12 | 0.0166 µM (active) | 0.0235 µM (active) | 0.0118 µM (active) |  | 0.0264 µM (active) | 0.0264 µM (active) | 0.0118 µM (active) |  |
| C=C1C[C@@]2(O)O[C@@]3(C[C@H]2C(C)C)[C@H](C)CC[C@H]13 |  | inactive | inactive | inactive | inactive |  |  | inactive |
| N=c1ccn2c(n1)O[C@H]1[C@@H](O)[C@@H](CO)O[C@H]12 | inactive | inactive |  |  | 0.332 µM (active) |  | 10.5 µM (active) |  |
| CN1[C@H]2CC(OC(=O)[C@@H](CO)c3ccccc3)C[C@H]1[C@H]1O[C@H]12 (stereo not given in full) | inactive |  | inactive | inactive | inactive | inactive | inactive |  |
| Cc1ccc(-n2[nH]c(C)c(N=Nc3cccc(-c4cccc(C(=O)O)c4)c3O)c2=O)cc1C | 20.9 µM (active) |  | inactive | inactive |  |  |  |  |
| Nc1nc(=O)n([C@H]2C[C@H](O)[C@@H](CO)O2)cc1F | inactive | inactive | inactive |  | 0.526 µM (active) | inactive | 0.0074 µM (active) |  |
| OC[C@H]1OC(O)C[C@@H](O)[C@H]1O (stereo not given in full) | inactive | inactive |  |  | inactive | inactive |  |  |
| CC(=O)N[C@@H]1[C@H](O[C@@H]2c3ccc(c(Cl)c3)Oc3cc4cc(c3O[C@H]3O[C@H](CO)[C@@H](O)[C@H](O)[C@H]3NC(=O)CCCCCCCC(C)C)Oc3ccc(cc3Cl)C[C@H]3NC(=O)[C@H](N)c5ccc(O)c(c5)Oc5cc(O)cc(c5)[C@H](NC3=O)C(=O)N[C@H]4C(=O)N[C@H]3C(=O)N[C@@H]2C(=O)N[C@@H](C(=O)O)c2cc(O)cc(O[C@H]4O[C@H](CO)[C@@H](O)[C@H](O)[C@H]4O)c2-c2cc3ccc2O)O[C@H](CO)[C@@H](O)[C@@H]1O | inactive | inactive | inactive |  | inactive | inactive | inactive |  |
| C[N+](C)([O-])CCNc1ccc(NCC[N+](C)(C)[O-])c2c1C(=O)c1c(O)ccc(O)c1C2=O | inactive |  |  | inactive |  |  | inactive |  |
| COc1cc(C)c(C=CC(C)=CC=CC(C)=CC(=O)O)c(C)c1C | inactive |  | inactive | inactive | inactive |  |  |  |

| SMILES | Potency [1] | Potency [2] | Potency [3] | Potency [4] | Potency [5] | Potency [6] | Potency [7] | Potency [8] |
| --- | --- | --- | --- | --- | --- | --- | --- | --- |
| C[C@@]12C[C@@]3(O)O[C@@H](O1)[C@]1(COC(=O)c4ccccc4)[C@@H]3C[C@@]12O[C@@H]1O[C@H](CO)[C@@H](O)[C@H](O)[C@@H]1O | inactive | inactive | inactive | inactive |  | inactive | inactive |  |
| O=C(O)CCCCCC(=O)NN=C1CCCC1 | inactive | inactive | inactive |  | inactive | inactive | inactive |  |
| CCCCCCCCc1ccc(CCC(N)(CO)CO)cc1 |  | 23.5 µM (active) | 14.8 µM (active) | 8.33 µM (active) | 10.5 µM (active) |  |  | 5.26 µM (active) |
| O=c1ccn([C@@H]2O[C@H](CO)[C@H](O)[C@@H]2F)c(=O)[nH]1 | inactive |  | inactive |  | inactive | inactive | inactive |  |
| CON=C(C(=O)N[C@@H]1C(=O)N2C(C(=O)O)=C(CSC(=O)c3ccco3)CS[C@H]12)c1csc(N)n1 | inactive |  |  | inactive |  | inactive | inactive |  |
| CC(=O)ON=C1C(c2c(O)[nH]c3cc(Br)ccc23)=Nc2ccccc21 |  | 11.8 µM (active) | 5.26 µM (active) | 1.87 µM (active) | 10.5 µM (active) | 4.69 µM (active) |  | 5.26 µM (active) |
| C[C@]12C=CC(=O)N[C@@H]1CC[C@H]1[C@H]3CC[C@@H](C(=O)Nc4cc(C(F)(F)F)ccc4C(F)(F)F)[C@@]3(C)CC[C@@H]12 | 18.7 µM (active) |  | inactive | inactive |  |  | inactive |  |
| CC[C@H]1OC(=O)[C@H](C)[C@@H](O[C@H]2C[C@@](C)(OC)[C@@H](O)[C@H](C)O2)[C@H](C)[C@@H](O[C@@H]2O[C@@H](C)C[C@H](N(C)C)[C@@H]2O)[C@](C)(O)C[C@@H](C)C(=O)[C@H](C)[C@@H](O)[C@]1(C)O | inactive |  | inactive | inactive | inactive | inactive | inactive |  |
| CC1(C)O[C@@H]2C[C@H]3[C@@H]4CCC5=CC(=O)C=C[C@]5(C)[C@@H]4[C@@H](O)C[C@]3(C)[C@]2(C(=O)CO)O1 | inactive | inactive | 0.0053 µM (active) |  | 0.0372 µM (active) |  |  |  |
| CCCCCCCN(CC)CCCC(O)c1ccc(NS(C)(=O)=O)cc1 (stereo not given) | inactive |  | 20.9 µM (active) | 23.5 µM (active) | inactive |  | 20.9 µM (active) |  |
| Cc1onc(-c2ccccc2)c1C(=O)N[C@@H]1C(=O)N2[C@@H](C(=O)O)C(C)(C)S[C@@H]12 | inactive | inactive | inactive | inactive |  |  | inactive |  |
| CC(C)c1cnn2c(NCc3ccccc3)cc(NCCCCCCN)nc12 | 18.7 µM (active) |  | 20.9 µM (active) |  | 16.6 µM (active) |  | 16.6 µM (active) |  |
| NC1=N[C@H]2[C@H](CS[C@H]2CCCCC(=O)O)N1 | inactive | inactive |  |  | inactive |  | inactive |  |
| C[C@]12CC[C@@H]3c4ccc(O)cc4CC[C@H]3[C@H]1CC[C@H]2O | 16.6 µM (active) |  |  | 14.8 µM (active) |  | 4.18 µM (active) |  |  |
| COC(=O)C1C2CC3c4[nH]c5cc(OC)ccc5c4CCN3CC2CC(OC(=O)c2cc(OC)c(OC)c(OC)c2)C1OC (stereo not given) | 3.72 µM (active) |  | 20.9 µM (active) | 20.9 µM (active) |  | 23.5 µM (active) | 20.9 µM (active) |  |
| CCCCC(=O)O[C@]1(C(=O)CO)[C@@H](C)C[C@H]2[C@@H]3CCC4=CC(=O)C=C[C@]4(C)[C@@]3(F)[C@@H](O)C[C@@]21C | inactive | inactive |  | inactive |  | inactive |  |  |
